# Data: PubChem BioAssay (NCATS)
# Inconclusive results are not listed. Entries that show only a call come without a potency. Active and inactive are the calls of the source. Unless noted, the call rests on the fitted dose curve; in most records, active means well fitted inhibition curve with a large enough effect; inconclusive means small, poorly fitted or top-dose-only effect; inactive means flat fitted curve, though single readings scatter.
# Columns and labels:
# [1] = P-glycoprotein substrates identified in KB-8-5-11 adenocarcinoma cell line, qHTS therapeutic library screen (AID 1346987); further: nearly all actives have a fitted effect of over 65% in size
# Summary of the method: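 KB-8-5-11, a colchicine-selected P-gp-overexpressing KB-3-1 subline, was grown without colchicine for the assay. Cells were seeded at 500 cells/well, dosed in concentration-response and incubated 72 h at 37 degree C, 5% CO2. Viability was read by CellTiter-Glo luminescence.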
# [2] = qHTS for Inhibitors of the Functional Ribonucleoprotein Complex (vRNP) of Lassa (LASV) Arenavirus: LASV Primary Screen - GLuc reporter signal (AID 1347082; calls by dose curve; tested in HEK293 reporter line; further: nearly all actives have a fitted effect of over 60% in size)
# [3] = test system: Zika virus NS2B-NS3 protease; assay: Primary screen GU AMC qHTS for Zika virus inhibitors (AID 1347154); further: nearly all actives have a fitted effect of over 70% in size
# Summary of the method: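 Unlinked Zika NS2B hydrophilic domain–NS3 protease complex at 25 nM in 10 mM Tris-HCl pH 8.0, 0.01% Tween 20, with an AMC peptide substrate. Fluorescence change (340/450 nm) over 15 min at room temperature, normalized to controls, fitted to 4-parameter Hill.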
# [4] = biological target: Catechol O-methyltransferase (Homo sapiens) (UniProt P21964); assay: Confirmatory Screen for Target Class Profiling of Small Molecule Inhibitors of Methyltransferases (AID 1745852; calls by dose curve); conditions: MTase-Glo luminescence, SAH detection, recombinant enzyme; measured here: COMT max response; stronger effect = lower value
# Catechol O-methyltransferase (Homo sapiens), sequence (P21964 whole entry, looked up): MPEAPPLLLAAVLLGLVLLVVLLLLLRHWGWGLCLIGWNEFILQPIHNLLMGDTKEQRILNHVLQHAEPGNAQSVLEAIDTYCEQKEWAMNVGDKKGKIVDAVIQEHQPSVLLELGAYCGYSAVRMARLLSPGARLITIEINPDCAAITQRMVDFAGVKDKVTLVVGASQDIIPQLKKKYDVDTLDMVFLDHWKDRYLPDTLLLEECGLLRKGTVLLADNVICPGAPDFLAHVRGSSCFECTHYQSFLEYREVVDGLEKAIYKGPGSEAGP
# [5] = biological target: Guanidinoacetate N-methyltransferase (Homo sapiens) (UniProt Q14353); assay: as above; conditions: activity change, negative = inhibition: at 57.3 µM (top of the series) unless noted
# [6] = biological target: Nicotinamide N-methyltransferase (Homo sapiens) (UniProt P40261); assay: as above; conditions: MTase-Glo luminescence, SAH detection, recombinant enzyme; measured here: NNMT max response; stronger effect = lower value
# Nicotinamide N-methyltransferase (Homo sapiens), sequence (P40261 whole entry, looked up): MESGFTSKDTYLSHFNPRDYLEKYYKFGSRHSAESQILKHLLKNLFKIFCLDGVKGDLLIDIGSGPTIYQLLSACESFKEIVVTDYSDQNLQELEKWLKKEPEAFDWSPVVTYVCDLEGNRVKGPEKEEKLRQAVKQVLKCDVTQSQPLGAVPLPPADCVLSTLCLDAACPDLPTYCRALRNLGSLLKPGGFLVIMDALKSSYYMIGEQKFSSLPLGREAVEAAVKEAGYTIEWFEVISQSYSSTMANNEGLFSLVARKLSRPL
# [7] = biological target: Phenylethanolamine N-methyltransferase (Homo sapiens) (UniProt P11086); assay: as above; conditions: MTase-Glo luminescence, SAH detection, recombinant enzyme; measured here: PNMT max response; stronger effect = lower value
# Phenylethanolamine N-methyltransferase (Homo sapiens), sequence (P11086 whole entry, looked up): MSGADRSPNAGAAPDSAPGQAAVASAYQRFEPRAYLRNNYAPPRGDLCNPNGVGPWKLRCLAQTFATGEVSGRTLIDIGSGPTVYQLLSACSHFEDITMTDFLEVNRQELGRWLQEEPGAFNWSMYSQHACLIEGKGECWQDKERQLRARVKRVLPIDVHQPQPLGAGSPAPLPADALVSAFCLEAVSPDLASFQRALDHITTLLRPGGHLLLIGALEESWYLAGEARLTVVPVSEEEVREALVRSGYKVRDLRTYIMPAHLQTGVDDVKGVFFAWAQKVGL
smiles,measurement,setting,value
O=C1NC(=O)c2c1c1c3ccccc3[nH]c1c1[nH]c3ccccc3c21,Potency,[1],inactive
same,Potency,[2],inactive
same,Potency,[3],inactive
same,activity,[4],-2.49%
same,Potency,[5],inactive
same,activity,[6],-2.73%
same,activity,[7],-3.39%
